One assay relates to Klebsiella pneumoniae. Conditions: Concentration 32 ug.mL-1;; ASSAY_TEST Inhibition of Bacterial Growth; detection method Absorption (OD600); MEDIA CAMHB; plate type 384well; NBS; CORNING #3640; time 18 hr.
Another assay has as its system Candida albicans. Particulars: Concentration 32 ug.mL-1; ASSAY_TEST Inhibition of Fungal Growth; detection method Absorption (OD530).
The test system of a further assay is Cryptococcus neoformans. Conditions: Concentration 32 ug.mL-1; ASSAY_TEST Inhibition of Fungal Growth; detection method Resazurin; Absorption (OD600-OD570); plate type 384well; NBS; CORNING #3640.

Measured potencies and affinities stand elsewhere.

The values below come from ChEMBL document CHEMBL4513146, “CO-ADD screening of Karazin Kharkiv National University (Ukraine) compounds”.

Broadly, the Inhibition is the relative decrease from the control value, in per cent. As to `COc1cccc(-n2ccn3c(SCC(=O)N4CCN(c5ccccc5F)CC4)nnc3c2=O)c1`, the values for the Inhibition in the assay with Klebsiella pneumoniae, with Candida albicans and with Cryptococcus neoformans were 17.26%, 0.16% and -10.18%, respectively.

Take `CC(=O)Nc1ccc(NC(=O)CSc2nc3ccccc3n3cnnc23)cc1`: the Inhibition with Klebsiella pneumoniae was 2.19%; in the assay on Candida albicans, 32.46%; in the assay with Cryptococcus neoformans, -15.75%.

Take `CCc1nnc2c(SCC(=O)Nc3ccc4c(c3)OCCO4)nc3ccccc3n12`: the results for the Inhibition with Klebsiella pneumoniae, in the assay with Candida albicans and in the assay on Cryptococcus neoformans were 7.64%, 5.98% and -5.14%, respectively.

Turning to `COc1ccc(CCn2c(=O)c3sccc3n3c(=O)n(Cc4ccc(F)cc4)nc23)cc1OC`, the Inhibition with Klebsiella pneumoniae is listed as 6.56%; with Candida albicans, 11.53%; in the assay with Cryptococcus neoformans, -31.44%.

Take `COc1ccc(CNC(=O)Cn2nc3c(N4CC(C)CC(C)C4)nccn3c2=O)cc1` (stereo not given): the Inhibition in the assay on Klebsiella pneumoniae is given as -3.24%; in the assay with Candida albicans it was 4.41%; in the assay on Cryptococcus neoformans, -8.27%.

For the compound `Cc1ccc(C)c(-c2cc3c4nnc(SCC(=O)Nc5cccc(Br)c5)n4ccn3n2)c1`, the Inhibition in the assay with Klebsiella pneumoniae is recorded as -2.64%; in the assay on Candida albicans, 49.44%; in the assay on Cryptococcus neoformans, -19.95%.

`CCOc1ccc(-c2nc(CSc3nc4ccccc4n4c(C)nnc34)c(C)o2)cc1`: the values for the Inhibition in the assay with Klebsiella pneumoniae, with Candida albicans and in the assay on Cryptococcus neoformans were 11.43%, 1.94% and -16.17%, respectively.

As for `CCCc1ccc(S(=O)(=O)Nc2ccc3nncn3n2)cc1`, the Inhibition is on record as 8.2% with Klebsiella pneumoniae, 1.65% in the assay with Candida albicans and -5.43% in the assay with Cryptococcus neoformans.

As to `COC(=O)c1cccc(NC(=O)Cn2nc3c(SCc4ccc(Cl)cc4)nccn3c2=O)c1`, the Inhibition with Klebsiella pneumoniae is given as 6.22%; in the assay with Candida albicans it was 27.78%; in the assay on Cryptococcus neoformans it was -15.7%.

For `COc1cc(OC)c(NC(=O)Cn2nc3ccc(-c4ccc(C)c(C)c4)nn3c2=O)cc1Cl`, the Inhibition is listed as 7.84% in the assay on Klebsiella pneumoniae, 1.07% with Candida albicans and -20.51% with Cryptococcus neoformans.
